{"source": "PubChem BioAssay (NCATS)", "note": "Inconclusive results are not listed. Calls of active or inactive are those of the source. The call rests on the fitted dose curve; in most records, active means well fitted cell-killing curve with a large enough effect; inconclusive means small, poorly fitted or top-dose-only effect, or effect the other way; inactive means flat fitted curve, though single readings scatter. On the % scale 0 is the no-effect control and ±100 the full control effect."}
{"tested_on": "HeLa", "experiment": "Primary qHTS to identify gynecologic anti-cancer compounds using libraries of approved drugs and bioactive compounds (AID 1345084); further: nearly all actives have a fitted effect of over 55% in size", "conditions": "Gynecologic cancer cell panel viability, ATPlite luminescence, 48 h; series mostly up to 57.5 µM; activity change, negative = cytotoxicity: at the top concentration", "source_text": "National Center for Advancing Translational Sciences [NCATS] Assay Overview: Chemotherapeutic drug responses vary from cancer to cancer and from patient to patient. These variations could be caused by a number of factors including patient genomic background, tumor mutations, tumor heterogeneity, and aspects of drug treatment. Chemotherapeutic drug resistance is also a common issue and can lead to ineffective treatment and patient death. Here we have profiled the cell killing effects of thousands of compounds to characterize the responses in three gynecological cancers, identify cancer-selective compounds, and understand the diversity of responses to these compounds from pan-cancer suppressors to single cell line selective compounds. In this assay, we screened a 7,914 compound drug library that included approved drug and bioactive compounds in six ovarian, three cervical, and […] placental cancer cell lines using the ATPlite assay for cell viability. […] The cervical cancer cell lines included HeLa, Ca Ski, and C-33 A. The placental cancer cell lines included JEG-3. HEK 293T cells were used as the control cell line to determine the selectivity index. ATPlite is a luminescence based assay reliant on the conversion of a luciferase substrate to light in the presence of ATP. As a cytotoxic compound will suppress growth and decrease the number of cells, the concentration of ATP will decrease, and less light signal will be detected in the well.\nAssay Protocol Summary: 1,000 cells in 4 uL of media were dispensed into white, solid bottom 1536-well plates using a Multidrop Combi (Thermo Scientific). The Assay plates were incubated for 16 hours at 37 C with 5% CO2 in assay plates, followed by the addition of 23 nL of DMSO or drug dissolved in DMSO. Each compound was assayed in five concentrations (0.092, 0.46, 2.3, 11.5, and 57.5 uM), using the automated Wako 1536 Pin Tool workstation and incubated at 37 C with 5% CO2 48 hours. 4 uL of ATPlite, the ATP monitoring reagent, was then added to the each well of the assay plates using the Multidrop Combi reagent dispenser followed by incubation for 15 minutes at room temperature. The resulting luminescence was measured using the ViewLux plate reader."}
{"smiles": "NS(=O)(=O)c1cc2c(cc1Cl)NC(C1CC3C=CC1C3)NS2(=O)=O", "note": "(stereo not given)", "activity change, negative = cytotoxicity": "15.3% (inactive)"}
{"smiles": "Nc1c2c(nc3ccccc13)CCCC2O", "note": "(stereo not given)", "activity change, negative = cytotoxicity": "-4.45% (inactive)"}
{"smiles": "C[C@H](CS)C(=O)N1CCC[C@H]1C(=O)O", "activity change, negative = cytotoxicity": "2.19% (inactive)"}
{"smiles": "CCN(CC)CCNC(=O)c1ccc(NC(C)=O)cc1", "activity change, negative = cytotoxicity": "-0.511% (inactive)"}
{"smiles": "CN=C(NC#N)NCCSCc1nc[nH]c1C", "activity change, negative = cytotoxicity": "-3.14% (inactive)"}
{"smiles": "CCCN(CCC)C(=O)C(CCC(=O)O)NC(=O)c1ccccc1", "note": "(stereo not given)", "activity change, negative = cytotoxicity": "11.2% (inactive)"}
{"smiles": "CCN(CC)CCCN(c1ccccc1)C1Cc2ccccc2C1", "activity change, negative = cytotoxicity": "-2.27% (inactive)"}
{"smiles": "Cc1ccc(Cl)c(Nc2ccccc2C(=O)O)c1Cl", "activity change, negative = cytotoxicity": "-13.4% (inactive)"}
{"smiles": "C[N+](C)(C)CCOC(=O)CCC(=O)OCC[N+](C)(C)C", "activity change, negative = cytotoxicity": "12.5% (inactive)"}
{"smiles": "C[C@]12CC[C@@H]3c4ccc(O)cc4C[C@@H](CCCCCCCCCS(=O)CCCC(F)(F)C(F)(F)F)[C@H]3[C@@H]1CC[C@@H]2O", "note": "(stereo not given in full)", "activity change, negative = cytotoxicity": "-21% (inactive)"}
{"smiles": "CC(C)NCC(O)c1cc(O)cc(O)c1", "note": "(stereo not given)", "activity change, negative = cytotoxicity": "-0.995% (inactive)"}
{"smiles": "COc1cc(C(=O)OCCCN2CCCN(CCCOC(=O)c3cc(OC)c(OC)c(OC)c3)CC2)cc(OC)c1OC", "activity change, negative = cytotoxicity": "-29% (inactive)"}
{"smiles": "Cc1ccc(S(=O)(=O)NC(=O)NN2CCCCCC2)cc1", "activity change, negative = cytotoxicity": "1.1% (inactive)"}
{"smiles": "CCCCCN(CCCCC)C(=O)C(CCC(=O)O)NC(=O)c1ccc(Cl)c(Cl)c1", "note": "(stereo not given)", "activity change, negative = cytotoxicity": "-1.81% (inactive)"}
{"smiles": "Cc1nc2ccccn2c(=O)c1CCN1CCC(C(=O)c2ccc(F)cc2)CC1", "activity change, negative = cytotoxicity": "-15.6% (inactive)"}
{"smiles": "Cc1nc2sccn2c(=O)c1CCN1CCC(=C(c2ccc(F)cc2)c2ccc(F)cc2)CC1", "activity change, negative = cytotoxicity": "-1.1% (inactive)"}
{"smiles": "CC(C)COCC(CN(Cc1ccccc1)c1ccccc1)N1CCCC1", "note": "(stereo not given)", "activity change, negative = cytotoxicity": "-0.291% (inactive)"}
{"smiles": "CC(C)(C)c1ccc(C(=O)CCCN2CCC(OC(c3ccccc3)c3ccccc3)CC2)cc1", "activity change, negative = cytotoxicity": "-4.21% (inactive)"}
{"smiles": "C[C@]12C=CC(=O)C=C1CC[C@H]1[C@@H]3C[C@@H](O)[C@](O)(C(=O)CO)[C@@]3(C)C[C@H](O)[C@@]12F", "activity change, negative = cytotoxicity": "23.4% (inactive)"}
{"smiles": "NC/C=C/C(=O)O", "activity change, negative = cytotoxicity": "8.15% (inactive)"}
{"smiles": "C[N+](C)(C)CCCCCCCCCC[N+](C)(C)C", "activity change, negative = cytotoxicity": "-0.0834% (inactive)"}
{"smiles": "COc1cc(Cc2cnc(N)nc2N)cc(OC)c1OC", "activity change, negative = cytotoxicity": "-0.0423% (inactive)"}
{"smiles": "COC(=O)[C@H]1[C@H]2C[C@@H]3c4[nH]c5cc(OC)ccc5c4CCN3C[C@H]2C[C@@H](OC(=O)c2cc(OC)c(OC)c(OC)c2)[C@@H]1OC", "Potency": "inactive"}
{"smiles": "CC(N=C(NC#N)Nc1ccncc1)C(C)(C)C", "note": "(stereo not given)", "activity change, negative = cytotoxicity": "-2.19% (inactive)"}
{"smiles": "CCc1c(C)[nH]c2c1C(=O)C(CN1CCOCC1)CC2", "note": "(stereo not given)", "activity change, negative = cytotoxicity": "5.72% (inactive)"}
{"smiles": "CC(=O)OCC1=C(C(=O)O)N2C(=O)[C@@H](NC(=O)Cc3cccs3)[C@H]2SC1", "activity change, negative = cytotoxicity": "5.97% (inactive)"}
{"smiles": "NC(=Nc1ccccc1)Nc1ccccc1", "Potency": "inactive"}
{"smiles": "N[C@@H](COP(=O)(O)O)C(=O)O", "activity change, negative = cytotoxicity": "-0.57% [at 25.3 µM] (inactive)"}
{"smiles": "CN1CCN(C2=Nc3ccccc3Oc3ccc(Cl)cc32)CC1", "activity change, negative = cytotoxicity": "-3.27% (inactive)"}
{"smiles": "Cc1cccc(C)c1NC(=O)C(C)N", "note": "(stereo not given)", "activity change, negative = cytotoxicity": "4.03% (inactive)"}
{"smiles": "Nc1nc(N)c2nc(-c3ccccc3)c(N)nc2n1", "activity change, negative = cytotoxicity": "-6.67% (inactive)"}
{"smiles": "CN(C)[C@@H]1C(=O)C(C(N)=O)=C(O)[C@@]2(O)C(=O)C3=C(O)c4c(O)ccc(Cl)c4[C@@H](O)[C@H]3C[C@@H]12", "activity change, negative = cytotoxicity": "-0.0995% (inactive)"}
{"smiles": "C[N+](C)(C)CCOC(N)=O", "activity change, negative = cytotoxicity": "9.74% (inactive)"}
{"smiles": "O=c1[nH]c(=O)n([C@H]2C[C@H](O)[C@@H](CO)O2)cc1Br", "activity change, negative = cytotoxicity": "-14.5% (inactive)"}
{"smiles": "CCCOc1ccccc1-c1nc2n[nH]nc2c(=O)[nH]1", "activity change, negative = cytotoxicity": "14% (inactive)"}
{"smiles": "CC[N+](C)(C)c1cccc(O)c1", "activity change, negative = cytotoxicity": "12.3% (inactive)"}
{"smiles": "CCCCNc1ccc(C(=O)OCCN(C)C)cc1", "activity change, negative = cytotoxicity": "8.44% (inactive)"}
{"smiles": "CN1C[C@H](C(=O)N[C@]2(C)O[C@@]3(O)[C@@H]4CCCN4C(=O)[C@H](Cc4ccccc4)N3C2=O)C[C@@H]2c3cccc4[nH]cc(c34)C[C@H]21", "activity change, negative = cytotoxicity": "1.84% (inactive)"}
{"smiles": "OCCN1CCN(CC/C=C2/c3ccccc3Sc3ccc(C(F)(F)F)cc32)CC1", "activity change, negative = cytotoxicity": "-15% (inactive)"}
{"smiles": "CCn1nc(C(=O)O)c(=O)c2cc3c(cc21)OCO3", "activity change, negative = cytotoxicity": "20.5% (inactive)"}
